From PubChem BioAssay AID1508600 (Functional Genomics Laboratory (NCATS/FGL), 2020)
Hit rate of the full screen: of about 53,000 sequences, about 3,700 (7%) were called active. Many of the other results were omitted from the sample, so actives are more common in it than they were. Values without a mark were called inactive.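 Rule for the calls: active = gene knockdowns whose robust z-score for IL-1 alpha signal is at least 2 or at most -2, so actives lie on both sides; inactive = the rest.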

test: Components of the Cytosolic LPS Sensing Pathway: Gene Identification via Genome-wide siRNA Screen; conditions: RAW264.7 macrophages, IL-1a HTRF, actives lie on both sides, screened at 100 nM (by protocol), cells primed 5 h with Pam3CSK4 first;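 note: robust z of the log signal after scaling to non-targeting control siRNA wells of the plate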
Outline: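 Read-out: IL-1a HTRF on supernatant, divided by plate negative-control median ×100, log-transformed and converted to robust z-score. Cells were RAW264.7 given 100 nM siRNA, Pam3CSK4-primed 5 hours, then LipidA-transfected 24 hour.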

Sequence	z-score
CCGUGACGAGCUUGUGGUUTT against Ap3b2	0.788
GCAGUAUGGGACUAUGCUUTT against Cp	-0.0969
GGAAAUGUUUAUCACGGUUTT against Scube2	2.05 (active)
GGUCUAGCUCUGAAACAUCTT against Pms2	2.27 (active)
GGACCAUCUCUGAUGAACCTT against Fhdc1	0.439
GGAAAGUGUUGUCAAAAGATT against Olfr125	-0.386
GGCACAAAAGAAGAAGAUGTT against Retsat	-1.7
GGCCAUAGUGAAGAAAGAATT against Plaat3	-0.754
GGGAAUUUUUGUGGGUGAATT against Bbs2	-0.541
GGAAAUAAGCAGCGCAUGCTT against Ippk	-1.27
CCGUGUGGUCUGAUAAAAGTT against Fbxl8	-0.714
GGAAUUUGAAUCACGUUUGTT against Hprt	1.72
GGCAUGAUCAGCACAUCACTT against Rpap1	0.578
GUGGGAAAUCAGUAUUUCCTT against AI467606	1.23
GGUGGAGAAACAAAUUAGUTT against Rab9	1.47
GGAGUCUCUGAAGAAAACATT against Hus1	-0.596
GGUGAUGCCUUAUUUUGAATT against Ap5s1	-1.1
GGAGAAUGAGAUCAACCUGTT against Pah	0.618
GCAGUUGUCAUGCUAAACCTT against Ptpn2	2.89 (active)
GGUCCAAUGGAUUUUGUUUTT against Pxdc1	2.06 (active)
CGACUACCUGGAUAUCUACTT against Efna2	-0.292
GGCCCUAGAAAUAAUCUGCTT against Anks4b	0.0338
GGUAUUGAGUGAUAACUACTT against Klhdc7a	1.29

Sequence	z-score
CGGACACACUUUGUUAUUATT against 4833420G17Rik	0.198
GUUCAUGUCUAUCCUGUCUTT against Hba-x	-2.45 (active)
GGACAAGAAAAAGGAUUAGTT against Clptm1	-0.414
GGUCUGGAGACUUUCAGUCTT against Hexa	0.521
GGGCAGUAAGGACAGUUUUTT against Oaz1	0.406
GGAGGACGUAACUAAAUCATT against Napepld	-0.934
GGAAAGUACCCUAGGAGUUTT against 4921509C19Rik	-1.6
GGCCAAAGAAGAAAGUGACTT against Opn3	-2.72 (active)
GGGACAUGAGCCAUUCAUCTT against Lcor	0.749
GGUUAUCUUCUUGACAGAATT against Nmur2	1.42
GGAACACUGGGAACGUAUCTT against Ifnk	0.00139
GGCCAGUCAAGGUUGGAUUTT against Gpr152	-0.32
GGACCAAGCUGUUAUUAACTT against Dhodh	0.46
GGUAACAAAUGCUGUUUUATT against Cul1	0.459
GGUCUCAAAGAAAUCUGUATT against Bcap29	-2.4 (active)
GGGUUCUUUCACUGAACGATT against Pskh1	0.9
GCUGAAAACUAGUCAGUCCTT against Epn3	-1.07
GGUCUUUGACAUUUUGAAUTT against Lrrk2	-0.295
CCACAAUUACCCAGUAUGATT against Olfr498	-0.939
GGGUAAGUAUUGAACUCAUTT against Slc10a1	1.06
GGUCCAGUGAAAUAAUAUCTT against Orc3	0.774
GGAAGCUGUGCUGAAUGGUTT against Atp5l	0.387
GGAACAACUUGAUACCUCUTT against Trim44	-0.89

Sequence	z-score
CGCAAGCCUGACAUACUGCTT against Etv3	0.382
GGAAACAGGUCUGUCCCAATT against Ankle1	-2.22 (active)
CGACAAGCUGUACCUCUACTT against Rfx5	3.41 (active)
GGAAUCAGCAAUGGACCCUTT against Parn	-0.818
GGUAGCAUGCUUUUGGUGCTT against Unkl	0.329
GGGAGAAUGUUUUUCUUACTT against Vsig8	-0.956
CCCUCUAUCCUUAAACCAUTT against Erg28	-0.549
GCUGUCACUUUGAAUCCCUTT against Nrg1	-0.988
CGCUUUAGUGACUUUCAAATT against Metrnl	-0.583
GGACCUUGGCCUUACACAATT against Astn2	2.29 (active)
CCUGCUAAUGUUUGUAAGUTT against Sowahc	1.37
CGCAAGUAUUUCCACCAUATT against Clk4	-0.41
GGGACAAUAAAACCAACACTT against Ulk4	-1.04
GGAGUAGAUUUAAAAGGCATT against 4933440M02Rik	0.145
CCAUUAGCAAUGUGCUUCUTT against Unc13a	0.268
GGCAGGAGAUGGUAACUGCTT against Phc2	1.08
GGACUUCAGUGAGGAUCAATT against Scg5	0.866
GGACUGAGGAGAGCAAUAUTT against Cts6	-1.29
GGACUGUGUGUGCAAAGGUTT against Mt3	-0.176
CCAGAAACCAAUCUUUCUUTT against Serpinb1a	-0.0285
GGACUACCAGUUUUACAUCTT against Ssr1	1.25
GGCCAAAGUACUUUGUUCCTT against Pdpr	3.63 (active)
